Among the data in PubChem BioAssay (NCATS) are max response, Potency and outcome values, retold here.

What all share (experiment): Cytotoxic Profiling of Annotated Libraries Using Quantitative High-Throughput Screening (AID 1296008); note: nearly all actives have a fitted effect of over 60% in size
Holding throughout (conditions): Five cell lines viability, CellTiter-Glo ATP luminescence, 48-72 h; max response: stronger effect = lower value

One test relates to CRL-7250. In a few lines:
(§1)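 Compounds were pin-transferred onto cells and incubated 48 or 72 hr at 37 degree Celsius, 95% humidity. CellTiter-Glo was added, plates sat 10 min at room temperature, then ATP-coupled luminescence was imaged as the viability read-out.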

A further test has as its system HaCat. In a few lines:
as §1

The subject of a further test is KB-3-1. The method in brief:
as §1

For another test, the system named is NIH3T3. The method in brief:
as §1

Each structure is given as a SMILES string. Several values for one entry are separate records, joined by “and”; a condition that tells them apart may be missing. Identical values can stand only once. Results filed as inconclusive are left out. Values without a mark were called inactive. Activity calls are given as the source filed them. Calls come from the whole dose curve; as a rule, active = well fitted inhibition curve with a large enough effect; inconclusive = small, poorly fitted or top-dose-only effect; inactive = flat fitted curve, though single readings scatter.
% is set by controls: 0 for no effect and ±100 for the full control effect; potency is the fitted concentration of half-maximal effect.

As to `CCn1nc(C2CCN(C(=O)CCO)CC2)nc1-c1cnc(N)c(-c2nnc(C(C)(C)C)o2)n1`, the max response in the test with CRL-7250 is -9.09%; with KB-3-1, 9.1%. The Potency in the test with HaCat was 3.66 µM (active); in the test on NIH3T3, 8.2 µM (active).

In the case of `CC(=O)OC1C(=O)C2C3OCC4=C3[C@@](C)(CC[C@@H]4O)CC[C@]2(C)[C@H]1C(C)C` (stereo partly specified), the max response in the test with CRL-7250 was 0.411%; with HaCat, -13.7%; with KB-3-1, 4.67%; in the test with NIH3T3, 1.97%.

As to `O=C1Nc2ccccc2-c2nc3ccccc3c(=O)n2-c2c(O)cccc21`, the max response in the test with CRL-7250 was 3.48%; in the test on HaCat, -26.5%; in the test on KB-3-1, 0.451%; in the test on NIH3T3 it was 1.73%.

As to `CC1(C)CCC2(C(=O)OC3OC(COC4OC(CO)C(O)C(O)C4O)C(O)C(O)C3O)CCC3(C)C(=CCC4C5(C)CCC(OC6OCC(O)C(O)C6O)C(C)(C)C5CCC43C)C2C1O` (stereo unspecified), the max response was -0.133% in the test with CRL-7250, -3.21% in the test with HaCat and -18.4% in the test with NIH3T3. The outcome in the test on KB-3-1 was inactive.

With `COc1cc(OC)c2c(=O)[nH]c(-c3cc(C)c(OCCO)c(C)c3)nc2c1`, the max response is -10.3% in the test on CRL-7250, 1.79% with HaCat and -22% with NIH3T3. The result in the test with KB-3-1 was inactive.

On to `CC#C[C@@H](CC(=O)O)c1ccc(OCc2ccc(CN3CCC4(C=Cc5ccccc54)CC3)s2)cc1`, for which the compound was called inactive with CRL-7250 and in the test with NIH3T3. In addition, the max response in the test on HaCat is 1.71%; in the test with KB-3-1 it was -9.33%.

With `COc1ccc(NC(=O)C2C[C@H](C)CC[C@H]2C(C)C)cc1` (stereo partly specified), the result with CRL-7250 and in the test on KB-3-1 was inactive. Further, the max response is -2.17% in the test with HaCat and -6.73% in the test on NIH3T3.

For the compound `C=C[C@](C)(O)CC[C@H]1C(C)=CC(=O)[C@H]2C(C)(C)CCC[C@]12C`, the max response was -9.12% with CRL-7250, 1.13% in the test on HaCat, -5.31% in the test on KB-3-1 and 0.554% with NIH3T3.

With `CC(C)n1c(=O)c(C(=O)NC2CC3CCC(C2)N3C[C@@H](O)CN(C)S(C)(=O)=O)cc2ccccc21` (stereo partly specified), the max response in the test with CRL-7250 was -15.6%; in the test with HaCat it was -16.2%; in the test on KB-3-1, -11.4%; in the test on NIH3T3, -22.5%.

For `CCOC(=O)C1=Cc2ccc(C(F)(F)C(F)(F)F)cc2N=C(N)C1`, the max response is -15.9% in the test on CRL-7250, -0.757% with HaCat, -20.4% in the test on KB-3-1 and -6.78% with NIH3T3.

Turning to `COc1c(F)cccc1C(=O)N1C[C@@H](C)CC[C@H]1CNc1ccc(Br)cn1`, the max response in the test on CRL-7250 is -14.6%; in the test on HaCat, 1.51%; in the test with KB-3-1 it was -16%; in the test with NIH3T3 it was -27.7%.

As for `C[C@H]1CO[C@@H]2Cn3cc(C(=O)NCc4ccc(F)cc4F)c(=O)c(O)c3C(=O)N12`, the max response is -9.56% in the test with CRL-7250, 1.95% in the test with HaCat, -18.7% in the test on KB-3-1 and 2.62% in the test on NIH3T3.

Consider `Cn1cc(-c2ccc(F)c(C(F)(F)F)c2)nc1C1CCN(c2ncnc3[nH]ncc23)CC1`, for which the max response in the test on CRL-7250 is -0.425%; with HaCat, -21.3%; in the test on KB-3-1, 0.816%; with NIH3T3 it was 1.5% and -4.9%.

Regarding `COc1cc2c(cc1O)C1(Cc3ccc4c(c3C1O)OCO4)[N+](C)([O-])CC2` (stereo unspecified), the outcome with CRL-7250 and in the test with KB-3-1 was inactive. Moreover, the max response in the test on HaCat was -20.1%; with NIH3T3 it was -2.31%.

On to `C[C@H]1CC[C@@]2(OC1)O[C@H]1CC3C4CC[C@H]5C[C@@H](O)CC[C@]5(C)C4=CC(=O)[C@]3(C)[C@H]1[C@@H]2C` (stereo partly specified), for which the outcome with CRL-7250 and in the test with NIH3T3 was inactive. The max response in the test with HaCat is -3.38%; in the test with KB-3-1, 0.81%.

As for `CO[C@H]1O[C@@H]2O[C@@]3(C)CCC4[C@H](C)CCC([C@H]1C)[C@]42OO3` (stereo partly specified), the compound was called inactive in the test with CRL-7250, in the test with KB-3-1 and in the test on NIH3T3. Further, the max response in the test with HaCat is -12.1%.

Take `Cc1ccc(C2(C(=O)N3CCC(n4nc(-c5ccccc5)oc4=O)CC3)CC2)cc1`: the max response in the test on CRL-7250 was -18.3%; in the test with HaCat, -7.48%; in the test with KB-3-1, -8.37%; in the test with NIH3T3, -1.74%.

`Cn1cc(-c2ccc(S(=O)(=O)n3ccc(/C=C/C(=O)Nc4ccccc4N)c3)cc2)cn1`: the Potency was 9.2 µM (active) with CRL-7250, 1.46 µM (active) in the test with KB-3-1 and 4.61 µM (active) with NIH3T3. For the same compound, in the test on HaCat, the max response is -149%.

`COc1cc2ncnc(Nc3ccc(F)c(Cl)c3)c2cc1O`: the call with CRL-7250 and in the test with NIH3T3 was inactive. In addition, the Potency in the test on HaCat was 1.3 µM (active). Moreover, the max response in the test on KB-3-1 was -4.6%.

Regarding `COc1ccc(C2(N(C)C(=O)c3ccc(NC(=O)c4ccco4)cc3)CCOCC2)cc1`, the max response in the test on CRL-7250 is -25.1%; in the test with HaCat, -27.5%; with KB-3-1, -3.65%; in the test on NIH3T3, -15.7%.

As for `O=C(O)CCc1nccc2c1[nH]c1ccccc12`, the max response in the test on CRL-7250 was -19.9%; in the test with HaCat, 3.67%; in the test on NIH3T3, -2.87%. Besides, the call in the test with KB-3-1 was inactive.

Turning to `CC(=O)OC/C(=C/C(=O)O)CC[C@@H]1C(C=O)=CC[C@@H]2C(C)(C)CCC[C@@]12C`, the max response in the test with CRL-7250 is 4.87%; with HaCat, 3.05%; with KB-3-1 it was 3.67%; with NIH3T3, 3.58%.

Regarding `O=C(NCc1ccccc1-c1ccccc1C(=O)NCCc1ccccn1)OCc1ccccc1`, the max response with CRL-7250 is 2.09%; in the test on HaCat, -7.21%; with KB-3-1 it was 8.57%; in the test with NIH3T3, 0.337%.

For the compound `O=C(N[C@H](Cc1cscn1)C(=O)N[C@@H](CC1CCCCC1)[C@@H](O)[C@@H](O)C1CC1)c1nc2ccccc2[nH]1`, the max response in the test with CRL-7250 is 0.844%; with HaCat, -14.3%; in the test with KB-3-1, -12.2%; with NIH3T3, -17.1%.
